Only some compounds are listed: those with a hit (about 1.7% of all), similar ones and a draw of the others.
p53ts 32C tox – qHTS Screen for Compounds that Selectively Target Cancer Cells with p53 Mutations: Cytotoxicity of p53ts Cells at the Permissive Temperature; H1299-p53A138V at 32C, ATP luminescence viability, 24 h; Potency, µM (top dose mostly 46.1 µM), inactives show top-dose activity change, negative = cytotoxicity, actives largely listed as cytotoxic; 130,000 tested, 0.93% active; AID 924, 2007;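 note: 0% = DMSO and -100% = full killing by reference compound; nearly all actives have a fitted effect of over 55% in size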
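H1299-p53 A138V cells (temperature-sensitive p53) exposed 24 h to up to 46 uM compound at 32C, where p53 is wild-type in conformation. Viability read as ATP luminescence and normalised to DMSO and 100 uM tamoxifen. AC50 fitted with the Hill equation.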
Peg3 imprint – qHTS Assay for Compounds that Induce Erasure of Genomic Imprints; mouse ES Peg3-LacZ reporter, beta-gal luminescence, 40 h; Potency, µM (highest dose often 60.7 µM), for the others: top-dose activity change, positive = activation, usual class: activators; 110,000 tested, 0.02% active
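Imprint erasure is scored as LacZ activity from the silenced maternal Peg3 allele in feeder-free female ES cells cultured 40 h with LIF. Luminescence is normalized to in-plate negative controls and fitted to the Hill equation.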
p53ts 39C kill – qHTS Screen for Compounds that Selectively Target Cancer Cells with p53 Mutations: Cytotoxicity of p53ts Cells at the Nonpermissive Temperature. H1299-p53A138V viability at 39C, ATP luminescence, 24 h. Potency, µM (top dose mostly 46.1 µM), for inactives: at the top dose activity change, negative = cell killing, most hits filed as cytotoxic. 130,000 tested, 1.5% active. AID 902, 2007; note: % is set by controls: 0 for no effect and ±100 for the full control effect; nearly all actives have a fitted effect of over 55% in size
IkB sig inh – IkB Signaling | ABC-DLBCL IkBa-CBG/CBR dual luciferase ratio, 4 h; response scale: scaled: untreated 0%, proteasome inhibitor 100% | Potency, µM (titrated, usually from 57.1 µM), without a hit: at the top dose IkBa stabilization activation | 110,000 tested, 0.04% active; active = well fitted curve in the direction sought with a large enough effect in the signal ratio, not every such curve was filed as active; inconclusive = small, poorly fitted or top-dose-only effect, or a change in a side signal; the % refers to the signal ratio;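 note: the direction sought is a rising ratio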
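Luminescence ratio of IκBα-fused green versus native red beetle luciferase in OCI-Ly3 cells, 4 h post-doxycycline with compound; red signal alone, scaled from basal (0%) to zero light (-100%), flagged nonspecific or cytotoxic effects.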
* hit, by the source's call; ? = inconclusive; · = not tested or not shown; ! = a repeat was not active; [ ] = remark or other dose. Unless noted, calls come from the whole dose curve; as a rule, active = well fitted curve in the direction sought with a large enough effect; inconclusive = small, poorly fitted or top-dose-only effect, or another doubt; inactive = no such curve, though single readings can be large; an effect the other way counts as inactive or inconclusive. Potency is the fitted concentration of half-maximal effect.

SMILES	p53ts 32C tox	Peg3 imprint	p53ts 39C kill	IkB sig inh
Cc1ccc2nc3c(c(Nc4ccc(C)c(C)c4)c2c1)CCC3	?	-10%[10.9 µM]	10µM*	?
CCOC(=O)Cc1csc(NC(=O)CSc2nnc(-c3ccc(C)cc3)o2)n1	13µM*	-8%	7.9µM*	0%
CN(C)CCCCNC(=O)c1ccc(-n2c(=O)c(=O)[nH]c3ccccc32)cc1	-10%	·	-7%	·
c1ccc(-c2cc(-c3nc(-c4ccccn4)no3)c3ccccc3n2)cc1	-28%	-9%	-19%	2%
O[C@@H](COc1ccc(Cl)cc1Cl)CN1CCCC1	3%[9.22 µM]	-13%[10.9 µM]	1%[9.22 µM]	1%[11.4 µM]
Cc1ccc(-n2c(SCC(=O)NCc3ccccc3)nc3n[nH]c(C)c3c2=N)cc1Cl	6%	-1%[10.9 µM]	20µM*	-3%
CC1(COc2ccc(C[C@H]3SC(=O)NC3=O)cc2)CCCCC1	?	-2%	40µM*	?
CC(C)CCNC(=O)c1ccc2c(c1)nc1n2CCCCC1	16µM*	-32%[10.9 µM]	3.2µM*	?
O=C(O)C[C@@H]1CCCc2ccccc2[C@H]1O	-3%	·	12%	0%
CN(C)c1ccc(NC(=S)c2ccccn2)cc1	1.6µM*	-93%	2.5µM*	?
COc1ccccc1CNc1ncnc2ccc(-c3cccc(NS(C)(=O)=O)c3)cc12	-3%	-16%	-17%	-1%[11.4 µM]
CNC1=C(Br)C(=O)c2ccncc2C1=O	0.79µM*	-84%	2µM*	·
COc1cc([C@@H](O)CO)ccc1OS(=O)(=O)O	15%	·	8%	-1%
CC(C)c1ccc(NS(=O)(=O)c2ccc3nc(-c4ccccc4)[nH]c3c2)cc1	?	-12%[10.9 µM]	20µM*	?
O=C(c1cc(C(F)(F)F)cc(C(F)(F)F)c1)N1CCC2(CC1)CN(c1ncccn1)C2	2%	·	-1%	2%[11.4 µM]
OCc1ccc(-c2ccc(-c3ccc(CO)s3)o2)s1	·	-62%	·	·
COc1ccccc1CNC(=O)c1cccc(-c2ccccc2OC)n1	·	-3%	·	·
CCOC(=O)c1[nH]c2ccc(OC)cc2c1NC(=S)N1CCN(c2ccc(F)cc2)CC1	-20%	·	-7%	·
c1csc(CNc2nc(-c3ccc4c(c3)OCO4)nc3ccccc23)c1	-12%	-14%	-19%	1%[11.4 µM]
C=C1C(=O)C=C2CN(C(=O)c3ccccc3)[C@@](Cc3ccc(OC)cc3)(C(=O)OC)[C@@H]12	3.2µM*	0%	20µM*	·
Cc1c2ccccc2c(CSC(=N)N)c2ccccc12	?	-36%[10.9 µM]	?	?
OC[C@@H]1O[C@@H](N2CCN([C@@H]3O[C@@H](CO)[C@@H](O)[C@H](O)[C@H]3O)CC2)[C@@H](O)[C@H](O)[C@H]1O	8%[9.22 µM]	1%[10.9 µM]	16%[9.22 µM]	1%[11.4 µM]
CN(C)c1ccc(/C=c2\sc3n(c2=O)CCCN=3)cc1	13µM*	-79%	13µM*	?
O=C(COc1ccc2c(c1)CCC2)N1CCc2ccccc21	13µM*	-35%	?	?
COc1ccc([C@@H]2OC[C@]3(COC(C)=O)[C@H](C)C=C(C)[C@@H]2[C@H]3C)cc1	·	·	·	-1%[11.4 µM]
SMILES	p53ts 32C tox	Peg3 imprint	p53ts 39C kill	IkB sig inh
Cc1ccc(C)c(Cn2nnc(C(=O)NCc3ccc(Cl)cc3Cl)c2N)c1	-11%	-8%[10.9 µM]	13µM*	2%
CCOc1ccc(N/C=C/C(=O)c2ccccc2)c([N+](=O)[O-])c1	·	·	5.6µM*	·
O=c1c(CCc2ccccc2)nc2cnc(Nc3ccccc3)nc2n1Cc1cccs1	-21%	·	-9%	2%[11.4 µM]
Cc1cc(C)c2nc(N(Cc3cccnc3)C(=O)CCS(=O)(=O)c3ccccc3)sc2c1	1%	-7%[10.9 µM]	-1%	1%
C[C@H]1[C@H](C)CC[C@]2(C(=O)O)CC[C@]3(C)C(=CC[C@H]4[C@]3(C)C[C@@H](O)C3[C@](C)(CO)[C@H](O)[C@@H](O)C[C@]34C)[C@H]12 (some centres not stated)	·	-3%[10.9 µM]	·	·
CN1CCN(CCC=C2c3ccccc3Sc3ccc(S(=O)(=O)N(C)C)cc32)CC1	-30%	-31%	16µM*!	-9%
Cc1cc(C)cc(Nc2cc(C(=O)NCCCN(C)C3CCCCC3)c3ccccc3n2)c1	?	-11%[10.9 µM]	7.9µM*	?
Cc1ccc(-c2nc(-c3ccccn3)no2)cc1Cl	2µM*	-93%	2.5µM*	?
Cc1nn(-c2ccc(C(=O)O)cc2)c(N)c1-c1ccccc1	7.9µM*	-61%	10µM*	?
Cc1ccc(-c2cc(C(=O)N3CCN(c4ncccn4)CC3)c3ccccc3n2)cc1	13µM*	-20%	13µM*	?
COc1ccc(Cn2c(-c3ccc(OC)cc3)nc3ccccc32)cc1	7%	·	1%	·
NC(=O)c1ccccc1N/C=C/C(=O)c1cccs1	11µM*	·	?	·
O=C(COC(=O)c1cccs1)c1ccc2ccccc2c1	-12%	·	-2%	·
CCN(CCCNC(=O)c1cc2c(=O)n(C)c3ccccc3c2s1)c1ccccc1	-14%	-7%[10.9 µM]	?	2%
Cc1ccc2nc(Cl)c3cc(C(=O)NCCCN(C)Cc4ccccc4)sc3c2c1	?	-9%[10.9 µM]	13µM*	?
CCNc1ncc2nc(-c3ccccc3)c(=O)n(C[C@H]3CCCO3)c2n1	5%	-2%	4%	-11%[11.4 µM]
O=C(Nc1ccc2c(c1)OCCO2)c1ccccc1F	5µM*	-89%	7.9µM*	?
CN(C)c1ncc2nc(-c3cc(F)cc(F)c3)c(=O)n(C[C@H]3CCCO3)c2n1	-1%	-11%	0%	1%[11.4 µM]
Cc1cc(C)c2c(N)c(C(=O)Nc3ncc(C)s3)sc2n1	1µM*	·	0.79µM*	·
Clc1cccc(-c2nc(-c3ccccn3)no2)c1	5µM*	-93%	3.2µM*	?
COc1cccc2sc(Nc3nnc(-c4cccs4)o3)nc12	?	-92%	13µM*	?
CCCCC(=O)Nc1ccc2c(c1)nc1n2CCSC1	?	-15%	?	-3%
COC(=O)c1cc2oc3ccccc3c2n1CC(=O)Nc1ccc(Cl)cc1F	-2%	6%[10.9 µM]	10µM*	10%
Cc1c(Cl)cccc1-n1c(SCC(=O)NCc2ccccc2)nc2n[nH]c(C)c2c1=N	-12%	11%[10.9 µM]	-10%	?
O=C(Nc1ccc2oc(-c3cc(Br)ccc3Cl)nc2c1)c1ccc2ccccc2c1	?	-10%[10.9 µM]	13µM*	5%
CCc1ccc(NC(=O)CSc2nc3n[nH]c(C)c3c(=N)n2-c2ccccc2C)cc1	-11%	-10%[10.9 µM]	10µM*	2%
